# Laboratory results as given in article PMC7862700, “An all-to-all approach to the identification of sequence-specific readers for epigenetic DNA modifications on cytosine”.
# How the values were obtained:
# Experiment in all cases: DAPPL (digital affinity profiling via proximity ligation, sequencing); 10 mM Tris-HCl pH 7.5, 50 mM NaCl, 1 mM DTT, 4% glycerol, room temperature, 30 min; GST-TFs on glutathione beads, 16-mer random dsDNA library, 0.1% formaldehyde crosslink after washing; high values mean tight binding
# Conditions in all cases: protein: recombinant; tags: N-terminal GST; dsDNA, one strand shown
# ETV1 = ETV1 (Homo sapiens, UniProt P50549 1-477)
# Outline: (§1)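 Human transcription factors fused to GST were expressed in yeast, captured on glutathione beads, given DNA barcodes and pooled with a GST-only negative control. Pools were incubated with 200 nmole of a 16-mer random double-stranded DNA library in Tris/NaCl/DTT/glycerol buffer at room temperature for 30 min. They were then washed, crosslinked with 0.1% formaldehyde, proximity-ligated (BsaI/T4 ligase, 1 h, 37 °C), PCR-amplified and sequenced on an Illumina NextSeq500. Binding signal is each 6-mer's read frequency for a factor divided by its frequency for the GST control.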
# ERF = biological target: T1, ERF (Homo sapiens, UniProt P50548 1-548)
# T1 sequence: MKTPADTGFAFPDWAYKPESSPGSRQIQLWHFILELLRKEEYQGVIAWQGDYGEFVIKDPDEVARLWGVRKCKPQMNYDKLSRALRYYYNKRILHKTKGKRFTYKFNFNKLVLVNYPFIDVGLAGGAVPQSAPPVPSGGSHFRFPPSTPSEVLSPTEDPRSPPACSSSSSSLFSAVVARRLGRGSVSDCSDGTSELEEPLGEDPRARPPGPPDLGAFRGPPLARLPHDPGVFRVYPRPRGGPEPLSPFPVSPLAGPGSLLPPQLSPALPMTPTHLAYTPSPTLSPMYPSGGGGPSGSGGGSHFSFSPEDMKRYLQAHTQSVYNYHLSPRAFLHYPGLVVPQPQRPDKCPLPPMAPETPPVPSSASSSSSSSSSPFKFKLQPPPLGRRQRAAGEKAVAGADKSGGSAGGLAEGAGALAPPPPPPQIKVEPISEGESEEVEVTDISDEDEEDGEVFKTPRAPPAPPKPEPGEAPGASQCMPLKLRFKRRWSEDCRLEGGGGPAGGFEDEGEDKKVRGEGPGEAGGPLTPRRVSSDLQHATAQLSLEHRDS
# Outline: as §1
# ETV3L = biological target: T2, ETV3L (Homo sapiens, UniProt Q6ZN32 1-361)
# T2 sequence: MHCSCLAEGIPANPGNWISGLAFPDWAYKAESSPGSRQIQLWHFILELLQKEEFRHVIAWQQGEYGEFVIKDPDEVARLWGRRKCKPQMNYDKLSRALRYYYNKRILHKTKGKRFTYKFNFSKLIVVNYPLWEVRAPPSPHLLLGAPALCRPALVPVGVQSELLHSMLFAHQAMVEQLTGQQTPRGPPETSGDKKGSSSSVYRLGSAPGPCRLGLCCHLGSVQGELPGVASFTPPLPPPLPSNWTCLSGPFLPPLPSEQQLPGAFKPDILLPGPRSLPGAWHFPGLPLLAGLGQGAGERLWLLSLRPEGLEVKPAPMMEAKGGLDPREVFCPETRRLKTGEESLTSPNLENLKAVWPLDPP
# Outline: as §1
# ETS2 = biological target: T3, ETS2 (Homo sapiens, UniProt P15036 1-469)
# T3 sequence: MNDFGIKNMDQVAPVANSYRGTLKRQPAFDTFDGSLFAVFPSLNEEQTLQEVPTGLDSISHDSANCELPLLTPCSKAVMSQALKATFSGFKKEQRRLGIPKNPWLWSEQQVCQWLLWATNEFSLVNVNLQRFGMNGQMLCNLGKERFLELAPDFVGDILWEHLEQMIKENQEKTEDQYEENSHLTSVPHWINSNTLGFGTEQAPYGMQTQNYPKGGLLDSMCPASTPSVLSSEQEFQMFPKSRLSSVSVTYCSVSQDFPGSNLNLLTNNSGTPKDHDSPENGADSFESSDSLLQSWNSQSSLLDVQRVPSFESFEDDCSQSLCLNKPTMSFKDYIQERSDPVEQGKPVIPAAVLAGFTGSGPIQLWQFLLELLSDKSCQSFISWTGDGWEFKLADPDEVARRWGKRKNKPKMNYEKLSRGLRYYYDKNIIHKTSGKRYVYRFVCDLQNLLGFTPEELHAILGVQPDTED
# Outline: as §1
# SPDEF = biological target: T4, SPDEF (Homo sapiens, UniProt O95238 1-335)
# T4 sequence: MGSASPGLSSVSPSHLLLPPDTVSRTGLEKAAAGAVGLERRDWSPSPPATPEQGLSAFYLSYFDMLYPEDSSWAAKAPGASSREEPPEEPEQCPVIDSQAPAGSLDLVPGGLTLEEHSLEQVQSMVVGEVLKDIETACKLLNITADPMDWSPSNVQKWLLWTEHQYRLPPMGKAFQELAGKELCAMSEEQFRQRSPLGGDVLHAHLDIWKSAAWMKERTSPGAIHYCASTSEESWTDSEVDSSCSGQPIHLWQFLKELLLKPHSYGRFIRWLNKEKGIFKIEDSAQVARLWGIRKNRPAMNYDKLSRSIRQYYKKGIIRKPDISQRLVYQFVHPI
# Outline: as §1
# ETV7 = biological target: T5, ETV7 (Homo sapiens, UniProt Q9Y603 1-341)
# T5 sequence: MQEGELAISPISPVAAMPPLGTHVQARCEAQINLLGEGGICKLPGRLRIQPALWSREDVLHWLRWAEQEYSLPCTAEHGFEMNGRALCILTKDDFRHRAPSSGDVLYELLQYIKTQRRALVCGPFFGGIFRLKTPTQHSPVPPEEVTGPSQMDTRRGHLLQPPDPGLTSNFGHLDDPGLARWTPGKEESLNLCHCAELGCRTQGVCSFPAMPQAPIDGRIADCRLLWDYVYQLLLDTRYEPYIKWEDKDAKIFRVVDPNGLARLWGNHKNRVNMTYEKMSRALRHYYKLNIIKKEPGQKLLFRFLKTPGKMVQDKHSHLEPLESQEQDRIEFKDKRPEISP
# Outline: as §1
# ELF5 = biological target: T6, ELF5 (Homo sapiens, UniProt Q9UKW6-2 1-255)
# T6 sequence: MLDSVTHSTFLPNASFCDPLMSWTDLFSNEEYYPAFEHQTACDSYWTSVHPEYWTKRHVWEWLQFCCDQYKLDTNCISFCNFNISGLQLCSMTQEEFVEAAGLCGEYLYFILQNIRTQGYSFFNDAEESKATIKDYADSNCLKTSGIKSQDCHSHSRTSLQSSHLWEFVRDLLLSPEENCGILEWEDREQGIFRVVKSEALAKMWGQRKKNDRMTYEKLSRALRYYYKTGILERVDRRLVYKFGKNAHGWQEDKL
# Outline: as §1
# ETV3 = biological target: T7, ETV3 (Homo sapiens, UniProt P41162-2 1-143)
# T7 sequence: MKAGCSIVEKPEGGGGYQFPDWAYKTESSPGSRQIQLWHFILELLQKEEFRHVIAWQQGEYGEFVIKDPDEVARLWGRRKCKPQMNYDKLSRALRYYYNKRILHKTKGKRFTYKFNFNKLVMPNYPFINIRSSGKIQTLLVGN
# Outline: as §1
# ETV6 = ETV6 (Homo sapiens, UniProt P41212 1-452)
# Outline: as §1
# Chain of ETV1 (P50549 whole entry, the tested form may be a part): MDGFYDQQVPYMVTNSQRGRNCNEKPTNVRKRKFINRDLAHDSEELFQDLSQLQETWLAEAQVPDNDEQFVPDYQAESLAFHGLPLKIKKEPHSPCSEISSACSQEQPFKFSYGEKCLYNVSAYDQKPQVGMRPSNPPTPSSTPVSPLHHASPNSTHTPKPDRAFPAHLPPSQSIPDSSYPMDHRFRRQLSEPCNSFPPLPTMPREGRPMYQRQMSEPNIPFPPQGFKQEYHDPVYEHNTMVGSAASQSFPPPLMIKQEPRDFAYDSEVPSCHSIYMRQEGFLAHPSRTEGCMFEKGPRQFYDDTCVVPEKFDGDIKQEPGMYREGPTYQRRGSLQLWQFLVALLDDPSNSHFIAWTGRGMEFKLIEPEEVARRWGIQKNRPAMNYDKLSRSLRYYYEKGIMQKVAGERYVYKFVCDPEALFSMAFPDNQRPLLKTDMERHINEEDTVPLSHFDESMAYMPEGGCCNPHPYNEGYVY
# Chain of ETV6 (P41212 whole entry): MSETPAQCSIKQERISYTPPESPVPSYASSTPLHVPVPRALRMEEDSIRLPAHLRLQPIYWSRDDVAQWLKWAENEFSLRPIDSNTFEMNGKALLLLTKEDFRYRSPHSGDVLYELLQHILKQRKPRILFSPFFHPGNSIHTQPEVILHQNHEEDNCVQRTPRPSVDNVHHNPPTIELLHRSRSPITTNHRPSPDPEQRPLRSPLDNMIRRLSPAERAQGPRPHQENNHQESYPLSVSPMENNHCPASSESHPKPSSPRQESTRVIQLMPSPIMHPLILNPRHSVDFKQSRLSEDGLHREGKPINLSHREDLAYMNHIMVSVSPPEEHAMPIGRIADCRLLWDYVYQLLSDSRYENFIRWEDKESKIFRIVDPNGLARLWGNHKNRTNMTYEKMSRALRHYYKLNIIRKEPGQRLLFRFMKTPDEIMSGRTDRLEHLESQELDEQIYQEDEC
sequence,measurement,setting,value
ATCGAT,binding signal,ETV1,"1.07 fold enrichment (6-mer frequency, TF over GST control)"
same,binding signal,ERF,"1.13 fold enrichment (6-mer frequency, TF over GST control)"
same,binding signal,ETV3L,"1.17 fold enrichment (6-mer frequency, TF over GST control)"
same,binding signal,ETS2,"1.1 fold enrichment (6-mer frequency, TF over GST control)"
same,binding signal,SPDEF,"1.09 fold enrichment (6-mer frequency, TF over GST control)"
same,binding signal,ETV7,"1.11 fold enrichment (6-mer frequency, TF over GST control)"
same,binding signal,ELF5,"1.09 fold enrichment (6-mer frequency, TF over GST control)"
same,binding signal,ETV3,"1.15 fold enrichment (6-mer frequency, TF over GST control)"
same,binding signal,ETV6,"1.11 fold enrichment (6-mer frequency, TF over GST control)"
